Several values for one entry are separate records, joined by “and”; a condition that tells them apart may be missing. Equal entries are not always repeated. Records with an inconclusive call do not appear. Activity calls are given as the source filed them. Unless noted, calls follow the shape of the dose curve; as a rule, active = well fitted curve in the direction sought with a large enough effect; inconclusive = small, poorly fitted or top-dose-only effect, or another doubt; inactive = no such curve, though single readings can be large; an effect the other way counts as inactive or inconclusive.
Tests used:
[1] = qHTS Assay for Identifying Gametocytocidal Compounds (AID 743244);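 also: % is scaled to controls: 0 for no effect and ±100 for the full control effect; actives lower the fluorescent signal which means gametocytes are killed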; conditions: P. falciparum 3D7 stage III-V gametocytes, alamarBlue, 72 h; max response: stronger effect = lower value
How it was run: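 Late gametocytes (III–V), P. falciparum 3D7; 72 h drug, then 24 h alamarBlue; resazurin reduction read by fluorescence.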

[2] = qHTS assay for small molecule agonists of the antioxidant response element (ARE) signaling pathway measured by Nrf2-dependant transcriptional activity (AID 720636; active = well fitted curve in the direction sought with a large enough effect in the repeat runs; an effect the other way counts as inactive or inconclusive;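 also: HepG2 cells with an ARE-driven luciferase reporter; % of control where 0% means no effect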); conditions: ARE-luc HepG2, Nrf2 luciferase reporter, 16 h; series mostly up to 92.4 µM
How it was run: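 ONE-Glo luminescence, read 30 min after reagent addition at room temperature, reflected ARE reporter activity in HepG2 cells that had been incubated with compound for 16 hr at 37 C in 1% dialyzed FBS.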

[3] = qHTS assay for small molecule antagonists of the retinoid-related orphan receptor gamma (ROR-gamma) signaling pathway - cell viability counter screen (AID 720652; active = well fitted curve in the direction sought with a large enough effect in the repeat runs; an effect the other way counts as inactive or inconclusive;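 also: CHO reporter cells with doxycycline-induced ROR-gamma expression; compound exposure lasted 16 hr before ATP read; % is scaled to controls: 0 for no effect and ±100 for the full control effect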); conditions: RORgamma reporter cell line viability counter screen; series mostly up to 92.2 µM
How it was run: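 Cytotoxicity is quantified via intracellular ATP (CellTiter-Glo luminescence) in doxycycline-induced CHO ROR response element-luciferase reporter cells treated with compound for 16 hr at 37 C, 5% CO2.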

[4] = qHTS assay for small molecule agonists of the antioxidant response element (ARE) signaling pathway measured by Nrf2-dependant transcriptional activity - cell viability counter screen (AID 720653; active = well fitted curve in the direction sought with a large enough effect in the repeat runs; an effect the other way counts as inactive or inconclusive; also: % is scaled to controls: 0 for no effect and ±100 for the full control effect); conditions: ARE-bla HepG2 viability, CellTiter-Glo ATP luminescence, 16 h; stronger effect = lower value
How it was run: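 Cytotoxicity counter screen: intracellular ATP quantified by CellTiter-Glo luminescence in the same ARE-bla HepG2 plates, after 16 h compound exposure and a 2 h beta-lactamase substrate step.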

[5] = qHTS assay for cell viability of HEK293 cells (AID 743288); conditions: ATP luminescence (CellTiter-Glo), 18 h, stronger effect = lower value; also: % is scaled to controls: 0 for no effect and ±100 for the full control effect; nearly all actives have a fitted effect of over 50% in size
How it was run: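 The Tox21 protocol used parental HEK293 cells treated for 18 h at 37 C with compounds delivered by pintool; ATP-coupled luminescence after 30 min at room temperature gave viability.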

[6] = qHTS assay for cell viability of the p53RE-bla HCT-116 cell line (AID 743292); conditions: p53RE-bla HCT-116 viability, ATP luminescence, 16 h; series mostly up to 95 µM; also: % is scaled to controls: 0 for no effect and ±100 for the full control effect; nearly all actives have a fitted effect of over 55% in size
How it was run: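 After plating at 4,000 cells per well and a 5 h rest at 37 C, HCT-116 cells carrying p53RE-bla received test chemicals in DMSO. Sixteen hours later at 37 C, CellTiter-Glo was added and luminescence recorded following 30 min at room temperature.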

[7] = qHTS profiling of the MIPE4 collection as inhibitors of Plasmodium falciparum (3D7) proliferation (AID 743344; call rule not given here;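 also: scaled between DMSO vehicle wells and 0.29 µM artemisinin as full inhibition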); conditions: P. falciparum 3D7 in erythrocytes, SYBR Green DNA fluorescence, 72 h; at 28.5 µM (top of the series)
How it was run: (§1)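 Erythrocytes infected with P. falciparum (0.3% parasitemia, 2.5% hematocrit) incubated with compounds 72 h at 37 C, 5% CO2. Lysis with saponin/Triton buffer containing SYBR Green I, overnight at room temperature in the dark; DNA fluorescence (485/535 nm) normalised to 0.29 uM artemisinin and DMSO.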

[8] = qHTS profiling of the MIPE4 collection as inhibitors of Plasmodium falciparum (DD2) proliferation (AID 743345; call rule not given here); conditions: P. falciparum Dd2 in erythrocytes, SYBR Green DNA, 72 h; at 28.5 µM (top of the series)
How it was run: as §1

[9] = qHTS profiling of the MIPE4 collection as inhibitors of Plasmodium falciparum (DD2) proliferation (Rep 2) (AID 743346; call rule not given here); conditions: P. falciparum Dd2 in erythrocytes, SYBR Green DNA, 72 h; at 28.5 µM (top of the series)
How it was run: as §1

[10] = qHTS profiling of the MIPE4 collection as inhibitors of Plasmodium falciparum (HB3) proliferation (AID 743347; call rule not given here;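 also: plate controls were DMSO vehicle wells for no effect and artemisinin wells for full effect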); conditions: P. falciparum HB3 in erythrocytes, SYBR Green DNA, 72 h; at 28.5 µM (top of the series)
How it was run: as §1

In the case of CCOC(=O)COc1ccc2c(C)c(CCN(CC)CC)c(=O)oc2c1, the max response [1] is reported as 15% (inactive).
For O=P(O)(O)OC(CO)CO, the max response [1] was 10.5% (inactive).
In the case of CC#CCC(C)[C@H](O)/C=C/[C@@H]1[C@H]2C/C(=C/CCCC(=O)O)C[C@H]2C[C@H]1O (stereo not given in full), the max response [1] is reported as 11.1% (inactive).
In the case of CN[C@@H]1CCc2[nH]c3ccc(C(N)=O)cc3c2C1, the max response [1] is reported as -0.658% (inactive).
In the case of COC(=O)C1=C(C)NC(C)=C(C(=O)O[C@H]2CCN(Cc3ccccc3)C2)[C@H]1c1cccc([N+](=O)[O-])c1, the max response [1] is reported as 22.4% (inactive).
In the case of CN(C)Cc1ccccc1, the outcome [2] is reported as “inactive”, the outcome [3] is reported as “inactive” and the max response [4] is reported as -3.95% (inactive). The max response [1] was 9.16% (inactive), the max response [5] was 0.0798% (inactive) and the outcome [6] was “inactive”.
In the case of CCCCCCCCCCCCCCCCCC(=O)OCCO, the max response [1] is reported as -0.219% (inactive).
For C/C=C(/CC[C@@H](C)[C@H]1CC[C@H]2C3=CC[C@H]4[C@H](C)[C@@H](O)CC[C@]4(C)[C@H]3CC[C@]12C)C(C)C, the max response [1] was -5.29% (inactive).
In the case of CC1(C)S[C@@H]2[C@H](NC(=O)[C@H](N)c3ccccc3)C(=O)N2[C@H]1C(=O)OCOC(=O)[C@@H]1N2C(=O)C[C@H]2S(=O)(=O)C1(C)C, the max response [1] is reported as 8.04% (inactive).
In the case of CC(=O)S[C@@H]1CC2=CC(=O)CC[C@]2(C)[C@H]2CC[C@@]3(C)[C@@H](CC[C@@]34CCC(=O)O4)[C@H]12, the outcome [2] is reported as “inactive”, the max response [4] is reported as -12% (inactive) and the max response [1] is reported as 15.7% (inactive). The outcome [6] was “inactive”.
For O=C(Cn1cnnn1)N[C@@H]1C(=O)N2C(C(=O)O)=C(CSc3nncs3)CS[C@H]12, the max response [1] was 1.4% (inactive) and 3.1% (inactive).
For CCCCCCCCCCCCCCCC(=O)OC[C@@H](COP(=O)([O-])OCC[N+](C)(C)C)OC(=O)CCCCCCCCCCCCCCC, the max response [1] was 1.44% (inactive).
In the case of COc1cc([C@@H]2c3cc4c(cc3C(O[C@@H]3O[C@@H]5COC(c6cccs6)O[C@H]5[C@H](O)[C@H]3O)C3COC(=O)[C@@H]32)OCO4)cc(OC)c1O (stereo not given in full), the max response [1] is reported as -13.4% (inactive).
In the case of CC(C(=O)O)c1ccc(C2CCCCC2)c2ccccc12 (stereo not given), the max response [1] is reported as 16% (inactive).
For COC(C)=O, the outcome [2] was “inactive”, the outcome [3] was “inactive” and the max response [4] was 11.2% (inactive). For the same molecule, the max response [1] was 1.99% (inactive), the max response [5] was -4.96% (inactive) and the outcome [6] was “inactive”.
For CCCCC(=O)O, the max response [1] was -7.14% (inactive) and 15.8% (inactive).
In the case of CCCCCCCCCCCCCCCC(=O)OC/C=C(C)/C=C/C=C(C)/C=C/C1=C(C)CCCC1(C)C, the max response [1] is reported as -4.83% (inactive).
With O=C(O)c1cccc(/C=C2/C[C@@H]3[C@@H](/C=C/[C@@H](O)C4CCCCC4)[C@H](O)C[C@@H]3O2)c1 the max response [1] was -5.6% (inactive).
With C=Cc1ccccc1 the outcome [2] was “inactive”, the outcome [3] was “inactive” and the max response [4] was 5.41% (inactive) and 3.34% (inactive). For the same molecule, the max response [1] was 5.81% (inactive), the max response [5] was 4.36% (inactive) and 2.49% (inactive) and the outcome [6] was “inactive”.
CC(=O)NC[C@H]1CN(c2ccc(N3CCSCC3)c(F)c2)C(=O)O1 gave a parasite growth, % of DMSO control [7] of 91.5%, a parasite growth remaining, % of DMSO control (lower = more inhibition) [8] of 103% and a parasite growth, % of control (lower = inhibition) [9] of 186%. For the same molecule, the growth, % of control [10] was 110%.
N[C@@H](C(=O)N[C@H]1C(=O)N2C(C(=O)O)=C(Cl)CC[C@H]12)c1ccccc1 gave a parasite growth, % of DMSO control [7] of 101%, a parasite growth remaining, % of DMSO control (lower = more inhibition) [8] of 100% and a parasite growth, % of control (lower = inhibition) [9] of 78.4%. The growth, % of control [10] was 104%.

Reference: PubChem BioAssay (NCATS)
